Screening results from PubChem.
Shown are actives, neighbours in structure and some others; about 8.9% of the full set was active somewhere.
SW480 rereplic: DNA re-replication induction in SW480 cells; SW480 DNA re-replication, Hoechst DNA content imaging, 48 h; Potency, µM (series often up to 46.1 µM), inactives show at the top dose re-replication activation, usual class: activators; actives 1.8% (n = 340,000); also: potency is read from the fitted curve at half-maximal effect; % of control where 0% means no effect; nearly all actives have a fitted effect of over 55% in size
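Image-based read-out: total Hoechst fluorescence of nuclei (405 nm excitation, 500-530 nm emission), with hits raising the fraction of high-intensity nuclei. SW480 colon cells incubated 48 hr with compounds at 37 C.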
KB-3-1 tox: KB-3-1 parental cell cytotoxicity. AID 1347075. Potency, µM (highest dose often 46.1 µM), actives largely listed as cytotoxic. KB-3-1 viability, CellTiter-Glo ATP luminescence, 72 h. actives 1.4% (n = 400,000); also: potency is read from the fitted curve at half-maximal effect; % is scaled to controls: 0 for no effect and ±100 for the full control effect; nearly all actives have a fitted effect of over 60% in size
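Here the drug-naive KB-3-1 line serves as comparator for MDR sub-line selectivity; cells received compound titrations, 72 h at 37 °C, then CellTiter-Glo readout.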
KB-V1 cytotox: KB-V1 MDR subline cytotoxicity; actives 3.4% (n = 400,000); KB-V1 MDR cells viability, CellTiter-Glo, 72 h; AID 1347076; Potency, µM (doses to about 46.1 µM), most hits filed as cytotoxic; also: potency is read from the fitted curve at half-maximal effect; % is scaled to controls: 0 for no effect and ±100 for the full control effect; nearly all actives have a fitted effect of over 60% in size
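Luminescent ATP read-out (CellTiter-Glo, 10 min) measures survival of drug-selected KB-V1 MDR cells after 72 h, 37 degrees C compound exposure. Medium: phenol-red-free DMEM, 10% FBS. Values from fitted concentration-response curves.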
DRD3 agonist: agonists of human D3 dopamine receptor; P35462; D3R DiscoveRx beta-arrestin cells, luminescence, 90 min; max activation, %; actives 0.58% (n = 410,000); AID 652048; in the data active = max activation above about 30%; also: 0% is about no effect
Target sequence (P35462 whole entry, looked up): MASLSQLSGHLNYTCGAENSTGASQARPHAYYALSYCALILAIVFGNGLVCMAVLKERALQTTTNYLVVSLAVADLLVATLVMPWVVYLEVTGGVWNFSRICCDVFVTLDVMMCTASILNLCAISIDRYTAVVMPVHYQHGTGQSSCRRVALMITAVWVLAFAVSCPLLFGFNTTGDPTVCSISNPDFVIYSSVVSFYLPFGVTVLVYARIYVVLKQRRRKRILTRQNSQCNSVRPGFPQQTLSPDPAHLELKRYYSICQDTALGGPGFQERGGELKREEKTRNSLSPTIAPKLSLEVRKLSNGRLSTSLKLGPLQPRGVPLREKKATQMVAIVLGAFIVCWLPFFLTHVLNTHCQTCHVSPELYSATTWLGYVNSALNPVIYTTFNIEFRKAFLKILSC
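Agonist-mode cell screen: cells plated at 1500/well and incubated overnight at 37 °C, then exposed to library compounds for 90 min at 37 °C. Detection reagent was added for 30–60 min at room temperature, and luminescence was read.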
MCF10A rereplic: inducers of DNA re-replication in MCF 10A breast cells. Potency, µM (doses to about 46.1 µM), for the others: top-dose activity, positive = re-replication, usual class: activators. actives 2.9% (n = 350,000). MCF 10A DNA re-replication, Hoechst nuclear intensity, 48 h; also: potency is read from the fitted curve at half-maximal effect; % of control where 0% means no effect; nearly all actives have a fitted effect of over 50% in size
DRD3 antagonist: D3 dopamine receptor (human) antagonism; P35462; D3R cells, DiscoveRx beta-arrestin luminescence, antagonist mode; hits give low values; AID 652054; max response, negative = inhibition, %; actives 2.5% (n = 360,000); in the data active = max response below about -50%; inconclusive = no clear call, values can overlap the other calls; also: % is scaled to controls: 0 for no effect and ±100 for the full control effect
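Cells expressing the human receptor were seeded at 1500 cells/well, incubated overnight at 37 degrees C in 5% CO2, then exposed to library compounds with dopamine controls for 90 minutes at 37 degrees C before luminescent detection.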
Numbers without * were called inactive; i = inactive; ? = inconclusive; . = not tested or not shown. Unless noted, calls follow the shape of the dose curve; as a rule, active = well fitted curve in the direction sought with a large enough effect; inconclusive = small, poorly fitted or top-dose-only effect, or another doubt; inactive = no such curve, though single readings can be large; an effect the other way counts as inactive or inconclusive.

SMILES | SW480 rereplic | KB-3-1 tox | KB-V1 cytotox | DRD3 agonist | MCF10A rereplic | DRD3 antagonist
O=C(Nc1cccc(-c2nnc(-c3ccccc3)o2)c1)c1ccco1 | -7% | i | 2.9µM* | 9 | 14% | 30
Cc1ccc2c(c1)[C@H]1[C@H](CO2)[C@H](c2ccccc2)[C@]2(C)C(=O)Nc3cc(F)ccc3C(=O)N12 | ? | ? | ? | -7 | 5.8µM* | ?
CCn1nc(-c2ccccc2)c(-c2ccccc2)c(C(=O)Nc2nc(C)c(C(=O)N(C)C)s2)c1=O | . | . | . | 4 | . | .
CC(C)c1ccc(/C=N/NC(=O)c2ccccc2Cl)cc1 | 13µM* | 15µM* | 4.6µM* | -7 | 5.8µM* | -1
O=C(O)c1ccc(N/N=C/c2cc3ccccc3nc2Cl)cc1 | ? | i | i | 3 | 8.2µM* | -7
CCCNC(=S)NC1CC2CCCC(C1)N2Cc1ccccc1OC (stereo not drawn) | . | i | i | -3 | . | -11
COc1cc(/C=C(/C#N)c2ccc(F)cc2)ccc1Oc1ccc([N+](=O)[O-])cn1 | -3% | ? | 2.3µM* | 15 | ? | 0
COc1ccccc1NC(=O)c1cc2c(n(-c3ccc(C)cc3)c1=O)CC(C)(C)CC2=O | . | i | ? | -6 | . | .
COc1ccc2sc(N(Cc3cccnc3)C(=O)c3cccs3)nc2c1 | . | 16µM* | ? | 15 | . | .
COCC(=O)Nc1c(C(=O)Nc2ccc3c(c2)OCO3)oc2ccccc12 | ? | i | i | 5 | ? | -8
COc1cccc(NC(=O)CSc2nnc3c(n2)[nH]c2ccc(C)cc23)c1 | ? | i | i | -29 | ? | -15
CN(C)S(=O)(=O)c1ccc(Cl)c(NC(=O)CSc2nc3c(cc2C#N)C(=O)CC(C)(C)C3)c1 | ? | i | i | 5 | 2.9µM* | -5
COc1ccc(C2=NOC(C(=O)NC3CCCCC3)C2)cc1OC (stereo not drawn) | -9% | i | 16µM* | 7 | -2% | 3
O=C(NCc1ccco1)c1ccc(Cn2c(SCc3ccc(F)cc3)nc3cccnc32)cc1 | . | . | . | -18 | . | .
COc1ccc(CCN2C(=O)C(Oc3ccccc3C)C2c2ccc3c(c2)OCO3)cc1 (stereo not drawn) | 4% | i | 10µM* | 1 | ? | 55
O=C(CNC(=O)c1ccc2c(c1)OCO2)N/N=C/c1cccc([N+](=O)[O-])c1 | 4% | i | i | 1 | -4% | 13
Cc1noc(C)c1CSc1nc2ccccc2nc1NS(=O)(=O)c1ccc(Cl)cc1 | 2% | ? | ? | 0 | 2.6µM* | -51*
Cc1ccc2nccnc2c1 | . | ? | 16µM* | . | . | .
CCn1cc(C(=O)NCc2ccccc2)c(=O)c2cc(S(=O)(=O)N3CCCCCC3)ccc21 | . | i | i | -6 | . | .
CCOC(=O)c1c(Nc2cccc(C)c2)nnc(-c2ccccc2)c1-c1ccccc1 | . | 16µM* | ? | 24 | . | .
Cc1nn(-c2ccccc2)c(OC(=O)c2ccccc2F)c1S(=O)(=O)c1ccccc1 | . | i | ? | 7 | . | .
Cc1ccc(NC(=O)CCS(=O)(=O)c2cccc3nsnc23)c(C)c1 | . | i | i | 9 | . | .
CCCOc1ccc(-c2c(=O)n(OCc3ccc([N+](=O)[O-])cc3)c3ccccc3[n+]2[O-])cc1 | 2% | i | ? | -16 | 5% | -21
Fc1ccc(/C=C/c2nccc3ccccc23)cc1 | . | 18µM* | i | . | . | .
N#C/C(=C\c1ccc(F)cc1)C(=O)Nc1ccccn1 | 4.1µM* | i | i | 4 | 5% | -2
COc1ccc(-c2nnn(CC(=O)N(CC(=O)NC3CCCC3)Cc3cccs3)n2)cc1OC | -2% | i | 12µM* | 3 | -1% | 12
COC(=O)c1c(NC(=O)COC(=O)c2ccc(O)cc2)sc2c1CCCCC2 | ? | i | i | 2 | 13µM* | 54
